A selection: hits, their analogues and other compounds. The true share with any hit is near 0.4%.
FMDV Renilla: antivirals against foot and mouth disease virus replicon; Potency, µM (titrated, usually from 57.5 µM), inactives show top-dose activity change, negative = inhibition, hits mostly inhibitors; FMDV replicon cells, Renilla luciferase signal; actives 0.32% (n = 120,000); note: nearly all actives have a fitted effect of over 55% in size
FMDV FLuc: antivirals against foot and mouth disease virus. FMDV antiviral cell assay, firefly luciferase signal. Potency, µM (doses to about 57.5 µM), for inactives: at the highest dose activity change, negative = inhibition, actives largely listed as inhibitors. actives 0.23% (n = 120,000). AID 1745856; note: nearly all actives have a fitted effect of over 60% in size
Numbers without * were called inactive; ? = inconclusive; [ ] = dose if it differs, or a comment. Calls come from the whole dose curve. % is set by controls: 0 for no effect and ±100 for the full control effect; potency is the fitted concentration of half-maximal effect.

SMILES	FMDV Renilla	FMDV FLuc
CCCCNC(=O)CCc1c(C)nc2cc(-c3ccccc3)nn2c1C	-15%	1.8µM*
COc1ccc(-n2nnnc2C2CCN(S(=O)(=O)c3cc(OC)ccc3OC)CC2)cc1	25µM*	?
O=C(COC(=O)c1ccc(F)c([N+](=O)[O-])c1)Nc1ccc2c(c1)OC1(CCCCC1)O2	-11%[1.06 µM]	44%
COc1ccc(OC(=O)CSc2nnc(-c3ccc(F)cc3)o2)cc1	-5%	-10%
CCN(CC)c1ccc(Nc2nc(N3CCOCC3)c3ccccc3n2)cc1	20µM*	?
COCCn1c(SCc2nc(-c3cccc(C(F)(F)F)c3)no2)nc2ccsc2c1=O	-15%	-16%
COc1ccc(CN2CCc3c(c(=O)n4ncc(C(=O)N5CCN(c6ccccc6OC)CC5)c4n3C)C2)cc1	1.8µM*	2.8µM*
CCOc1ccc(C=O)c2ccccc12	4.5µM*	10µM*
S=C(NC1CCCCC1)c1ccccc1	25%	0%
Cc1c(F)cc(C(N)=O)cc1NS(=O)(=O)c1ccc2ccccc2c1	150%	-4%
CCC1CN(C(=O)N2CCC(C(=O)N3CCN(c4cc(C)ccc4C)CC3)CC2)c2ccccc2O1 (configuration not stated)	?	20µM*
O=C(NC1CCCC1)c1ccc2c(c1)N(Cc1ccc(F)cc1)C(=O)c1ccccc1S2	18%	-22%
Nc1nccnc1C(=O)NCc1cccnc1Oc1cccc(F)c1	8%	5%
Cc1nn(Cc2ccc(F)cc2)c(C)c1NC(=O)c1cc(-c2cccs2)on1	?	35µM*
COc1ccc(-c2nc(C)c(-c3ccccc3)s2)cc1	25%	267%
CCC(C)NC(=O)N(C)C1CCN(c2ccc(Cl)cc2)CC1 (configuration not stated)	13µM*	?
CCCc1sc(C(=O)Nc2ccccc2O)cc1CC	13%	174%
CC(C)Cn1nc(C(=O)Nc2ccc(Br)cc2F)c2ccccc2c1=O	-8%	-2%
Cn1c(=O)c2c(ncn2CC(=O)Nc2nc(-c3cccc4ccccc34)cs2)n(C)c1=O	-7%	130%
Nc1nccnc1C(=O)NCc1ccc(OCc2cccc(F)c2)cc1	11µM*	?
Cc1ccc(C(=O)N2CCC(c3nc4cc(C(F)(F)F)ccc4s3)CC2)cn1	14µM*	?
CCc1ccc(CN2CCc3nc(N4CCN(c5ccccc5F)CC4)ncc3C2)cc1	-13%	-1%
C/C(=N/Nc1ccc(S(=O)(=O)Nc2ccccc2)cc1[N+](=O)[O-])c1ccc(C#N)cc1	56%	0%
CCc1nnc(NC(=O)CCc2ncc(-c3ccccc3)o2)s1	-6%	-1%
C(#CCN1CCN(CC#CCOCc2ccccc2)CC1)COCc1ccccc1	-3%	-7%
SMILES	FMDV Renilla	FMDV FLuc
O=C(Oc1ccc(OC(=O)C2CCCCC2)c(Cl)c1)C1CCCCC1	6%	14%
COc1ccc(OCC(=O)N2CCC(c3nc4ccccc4s3)CC2)cc1	25µM*	28µM*
CCOc1ccc(CN2CCN(Cc3ccc4c(c3)c3ccccc3n4CC)CC2)cc1	?	22%
CC(=O)N1CCN(Cc2coc(-c3ccc(Cl)cc3)n2)CC1	?	12%
CCCN1CCC(NC(=O)COc2ccc(F)cc2)CC1	-7%	39%
Cc1ccc(C)c(Nc2cc(C(=O)NCCCN(C)C3CCCCC3)c3ccccc3n2)c1	32µM*	-14%
OC1(c2ccc(Cl)c(C(F)(F)F)c2)CCN(CCCC(c2ccc(F)cc2)c2ccc(F)cc2)CC1	22µM*	-13%[11.5 µM]
N#C/C(=C\c1ccc(OCc2ccc(C#N)cc2)cc1)c1nc2ccccc2[nH]1	4µM*	-10%
CC(C)(C)CC(=O)C(C#N)C(=O)NCc1ccccc1 (configuration not stated)	13%	23%
CCOC(=O)C1=C(C)N(C)C(=O)N(C)C1c1ccc(F)cc1F (configuration not stated)	-2%	0%
CCCCCCCCCCCCCCCC[N+](C)(C)Cc1ccccc1	-14%	-26%
CC(=O)N1CCCc2ccc(NC(=O)c3ccc(OC(C)C)cc3)cc21	-4%	?
COC(=O)c1ccc(Oc2c(C)oc3cc(OCc4ccc(F)cc4)ccc3c2=O)cc1	-4%	4%
Cc1nc(/C=C/C(=O)N2CCN(c3cccc(C(F)(F)F)c3)CC2)cs1	20µM*	?
COc1ccc(C(=O)Nc2ccc3oc(-c4ccncc4)nc3c2)cc1OC	-5%	0%
CC(C)c1ccc(NC(=O)CSc2nc(=O)n(Cc3cccnc3)c3c2CCC3)cc1	8.9µM*	?
COc1ccccc1-c1cc(=O)c2cc(NS(=O)(=O)c3ccccc3)ccc2o1	55%	51%
Fc1ccccc1-c1ccc(CNCC2CCNCC2)o1	-28%	-8%
CCc1ccc(CCC(=O)NCC2CCCO2)cc1 (configuration not stated)	-1%	5%
CN1CCN(c2ccc(C#N)cn2)CC1	15%	0%
O=C(NCc1nc(-c2cccs2)no1)c1ccc(Oc2cccnc2)cc1	-6%	-2%
Cc1ccc2cc(C(=O)NCc3ccc(N4CCC(C)CC4)nc3)c(C)nc2c1	1µM*	?
CCOC(=O)/C=C/C(=O)OCC(=O)c1ccc(Cl)s1	-4%	2%
Nc1nccnc1C(=O)NCc1ccc(O)cc1	18%	13%
CC(=O)c1cc(Br)ccc1OCc1ccc(Cl)c(Cl)c1	23%	250%
SMILES	FMDV Renilla	FMDV FLuc
Cc1ccc(Nc2nc(C(=O)N3CCC(C(=O)NCc4ccccc4)CC3)cs2)cc1	11%	48%
CCN1CCc2nc3sc(C(=O)Nc4cccc(Cl)c4C)c(N)c3cc2C1	7.1µM*	13µM*
CCCN(CCC)S(=O)(=O)c1c(C(=O)OCC)c(C)n(C)c1C	33%	8%
COc1cc(OC)c(NC(=O)NCc2ccc3c(c2)CCN3C(=O)c2ccccc2)cc1Cl	22µM*	0%
Cc1c(Cl)cccc1NC(=O)Cn1cnc(S(=O)(=O)N2CCOCC2)c1	-2%	3%
O=C(Nc1cccc(Cl)c1)c1nc2ccccc2nc1N1CCCC1	3%	-4%
Cc1ccc(NC(=O)CN2CCN(C(=O)NCc3ccc(C)c(F)c3)CC2)cc1	16%	12%
Cc1ccc(NC(=O)Cc2ccc(-n3c(C)nc4cccnc43)cc2)c(Cl)c1	10µM*	14µM*
COc1ccc(NC(=O)CCn2cnc3onc(-c4ccc(F)cc4)c3c2=O)cc1OC	4µM*	?
COc1ccc(NC(=O)c2cc(=O)[nH]c3ccccc23)c(OC)c1	7%	18%
COC(=O)C1(NC(=O)COc2cccc(F)c2)CCCCC1	12%	2%
COc1ccc(N2CCN(C(=O)CCc3c(C)nc4cc(-c5ccc(OC)cc5OC)nn4c3C)CC2)cc1	-15%	-20%
